Source: PubChem BioAssay
An excerpt weighted towards active compounds, which were near 6% of everything screened.
DRD3 agonist – activates the human D3 dopamine receptor | P35462 | D3R DiscoveRx beta-arrestin cells, luminescence, 90 min | max activation, % | 0.58% of 410,000 active; in the data active = max activation above about 30%; also: 0% is about no effect
Target sequence (P35462 whole entry, looked up): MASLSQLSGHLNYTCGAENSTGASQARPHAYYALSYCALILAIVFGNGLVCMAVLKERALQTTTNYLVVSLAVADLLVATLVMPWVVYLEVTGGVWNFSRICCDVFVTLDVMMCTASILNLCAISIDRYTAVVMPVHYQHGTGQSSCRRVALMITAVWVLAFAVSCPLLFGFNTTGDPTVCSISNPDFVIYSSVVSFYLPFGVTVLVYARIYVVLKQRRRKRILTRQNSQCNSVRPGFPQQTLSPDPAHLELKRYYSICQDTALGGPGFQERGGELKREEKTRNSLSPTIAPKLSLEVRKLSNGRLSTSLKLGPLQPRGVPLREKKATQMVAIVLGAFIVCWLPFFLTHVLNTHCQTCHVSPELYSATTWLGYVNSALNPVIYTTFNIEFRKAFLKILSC
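Agonist mode: compounds and dopamine controls were applied to plated cells for 90 min at 37 degrees C after an overnight attachment at 1500 cells/well. Luminescent read-out followed 30 - 60 minutes at room temperature with DiscoveRx detection reagent.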
D1 PAM – potentiators of human D1 dopamine receptor; P21728; HEK293 TREx D1 cells, calcium flux, dopamine EC20 potentiation; potentiation, % at 10 µM; 0.036% of 360,000 active; in the data active = potentiation above about 30%; also: 0% is about no effect
D1 ag – agonists of human D1 dopamine receptor. 1% of 360,000 active. HEK293 T-REx D1 cells, calcium flux, agonist mode. P21728. activation, % at 2 µM. AID 504660; in the data active = activation above about 30%; also: 0% is about no effect
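Inducible HEK293 T-REx D1 cells, force-coupled to calcium signalling, were plated at 4000 cells/well with tetracycline and held overnight at 30 C. After no-wash calcium dye loading, compound-evoked calcium rise over 180 s flagged agonists.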
Chronic BCR inh – blocks chronic active B-cell receptor signaling; ABC-DLBCL IkBa-CBG/CBR reporter, luminescence ratio, 4 h; 0.05% of 340,000 active; Potency, µM (titrated, usually from 46.1 µM), inactives show at the highest dose activity change, negative = inhibition, most hits filed as inhibitors; AID 493014; active = well fitted inhibition curve with a large enough effect in the signal ratio, with a control signal flat, not every such curve was filed as active; inconclusive = small, poorly fitted or top-dose-only effect, or effect the other way, or a change in a side signal; the % refers to the signal ratio;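 also: potency is read from the fitted curve at half-maximal effect; plate controls were basal doxycycline-induced cells for no effect and cells given 10 µM MG132 for full effect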
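Compounds up to 46 uM were incubated four hours with TMD8 cells whose green CBG68 luciferase is fused to IkappaBalpha; red CBR luminescence normalised the signal, and concentration-effect curves were fitted to fusion, red and ratio data.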
DRD3 antagonist – blocks the human D3 dopamine receptor. D3R cells, DiscoveRx beta-arrestin luminescence, antagonist mode; hits give low values. AID 652054. 2.5% of 360,000 active. max response, negative = inhibition, %. P35462; in the data active = max response below about -50%; inconclusive = no clear call, values can overlap the other calls; also: % is scaled to controls: 0 for no effect and ±100 for the full control effect
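Cells expressing the human receptor were seeded at 1500 cells/well, incubated overnight at 37 degrees C in 5% CO2, then exposed to library compounds with dopamine controls for 90 minutes at 37 degrees C before luminescent detection.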
D1 antag – human D1 dopamine receptor antagonism; HEK293 TREx D1 cells, calcium flux, dopamine EC80; hits give low values; activity change, negative = inhibition, % at 10 µM; 3.2% of 360,000 active; AID 504652; in the data active = activity change below about -30%; also: % is scaled to controls: 0 for no effect and ±100 for the full control effect
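Calcium flux readout: force-coupled, inducible Hek293 Trex D1 line, cells induced overnight at 30 C with tetracycline, dye-loaded 30–90 min at RT. Antagonism scored against EC80 dopamine challenge given 180 s after compound.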
Active calls of the source: *; ? = inconclusive; . = no result shown; ! = not confirmed by another sample.

SMILES | DRD3 agonist | D1 PAM | D1 ag | Chronic BCR inh | DRD3 antagonist | D1 antag
Cc1ccc(NC(=O)CCC(=O)N2Cc3ccccc3Oc3ncccc32)cc1Cl | -13 | 0 | 9 | . | . | -2
CCN[C@@H]1C[C@H](N)[C@@H](OC2OC(CN)=CCC2N)[C@H](O)[C@H]1O[C@H]1OC[C@](C)(O)[C@H](NC)[C@H]1O (some centres undefined) | 49* | . | . | . | . | .
COc1cc(C2C(C(=O)c3ccco3)=C(O)C(=O)N2c2cc(C)on2)cc(Br)c1O (centres undefined) | -13 | -8 | 2 | 3% | -73* | 15
Cc1nc2sccn2c(=O)c1CCN1CCC(=C(c2ccc(F)cc2)c2ccc(F)cc2)CC1 | -88 | -6 | 0 | ? | -93* | 18
COc1cc(/C=N/NC(=O)CCn2c3ccccc3c3ccccc32)cc(OC)c1OC | 42* | -1 | 3 | ? | 71 | 3
Cc1ccccc1-n1c(O)c(/C=C/C=Nc2ccccc2)c(=O)[nH]c1=O | 2 | 5 | 41* | 5% | -14 | -10
COc1ccc(-c2nc(CSCC(=O)N3CCN(c4ccccc4)CC3)c(C)o2)cc1 | 4 | -5 | 10 | . | . | -8
CC(C)C[C@@H](CNCC(=O)[C@H](CC(=O)O)NC(=O)c1[nH]cnc1C(=O)N[C@H](CN)CC(C)C)NC(=O)c1nc[nH]c1C(=O)N[C@@H](Cc1ccccc1)C(=O)O | -45 | . | . | . | -72* | .
O=C(Nc1ncccc1O)c1cccc(S(=O)(=O)N2CCc3ccccc32)c1 | -11 | 1 | 0 | 2% | 0 | -4
C[Se]CC[C@H](N)C(=O)O | 2 | . | . | . | . | .
COc1ccc(NC(=O)Nc2ccccc2OC)cc1 | -6 | -2 | 0 | ? | 4 | .
Cc1cc(Br)cn2c(CC(C)(C)C)c(-c3cccc(Cl)c3)nc12 | 4 | . | . | . | 27 | .
Cc1noc(C)c1-c1ccc(C(=O)NCc2cccs2)c2occc12 | 1 | . | . | . | 0 | .
Cc1cccnc1NC(=O)CCNS(=O)(=O)c1ccc2c(c1)c(=O)n(C)c(=O)n2C | -11 | -1 | -3 | -1% | -5 | 4
CCOc1ccc(CNC(=O)CN2C(=O)C3CCCCN3c3ccc(C(=O)N4CCCC4)cc32)cc1 (centres undefined) | -14 | -3 | 0 | . | . | 4
Cc1nn(C(CC(=O)O)C(=O)O)c(C)c1Br (centres undefined) | 42* | -4 | 0 | -1% | -22 | -16
COc1ccc(NC(=O)Cn2nnc(-c3ccccc3)c2COc2ccc(C(C)=O)cc2)cn1 | 4 | . | . | . | 7 | .
Cc1cc(N/C(=N/S(=O)(=O)c2cc(F)ccc2F)c2ccccc2)n(-c2ccccc2)n1 | -1 | -6 | 7 | -3% | 1 | -36*
C/C(=N\Nc1ccc(Cl)c(C(=O)O)c1)c1ccccn1 | -3 | -1 | 0 | ? | -10 | 0
Cc1ccc(O)c(C(=O)c2cc(C#N)c(=O)n(C(C)c3ccccc3)c2)c1 (centres undefined) | -2 | -3 | 2 | ? | 19 | 12
CC(=O)c1ccc(C)cc1OC(=O)c1cccc(F)c1 | 14 | -5 | 1 | -7% | 4 | -1
COc1cc(OC)c(NC(=O)Nc2nnc(N(C)C3CCCCC3)s2)cc1Cl | 1 | 0 | -1 | . | . | 4
COC(=O)c1[nH]c2cccc(OC)c2c1NC(=O)CCN1CCC(C)CC1 | -28 | 0 | 0 | -1% | -77* | 6
Cc1ccc(-c2c(C#N)c(N)nc3c2CCCCC3)o1 | -9 | 2 | 3 | 3% | 5 | -48*
Cc1nn(C2CCS(=O)(=O)C2)c(Cl)c1/C=C/C(=O)OCC(=O)c1c[nH]c2ccccc12 (centres undefined) | -1 | 0 | 6 | -2% | -6 | -24
SMILES | DRD3 agonist | D1 PAM | D1 ag | Chronic BCR inh | DRD3 antagonist | D1 antag
COc1ccccc1N1CCN(C(=O)c2cccc(S(=O)(=O)N3CCCCCC3)c2)CC1 | -8 | -5 | 3 | ? | 6 | -42*
Cc1[nH]cnc1CSCCN | -3 | -4 | 3 | 12% | ? | 11
CCc1ccc(CN(Cc2ccco2)C(=O)c2cc(-c3ccc(Cl)cc3)on2)cc1 | -14 | 0 | 22 | . | . | -2
O=C1CS/C(=C\[N+](=O)[O-])N1c1ccccc1 | -4 | -1 | 2 | 5% | -71* | -15
Cc1nc(-c2ccccc2)nc2sc(C(=O)c3ccc(F)cc3)c(N)c12 | -1 | -2 | 34* | ? | -8 | 10
COC(=O)c1scc(C)c1NC(=O)/C=C/C(=O)O | 6 | -4 | 2 | ? | 7 | -47*
CC(C)C[C@@H]1Cc2[nH][nH]c(=O)c2[C@H](C(C)C)O1 | -2 | . | . | . | 5 | .
COc1ccc(Cl)cc1NC(=O)CSc1nnc2[nH]c(=O)cc(-c3ccccc3)n12 | 11 | 1 | -2 | ? | . | .
COc1ccc(Cl)cc1N(CC(=O)NCc1ccccn1)S(=O)(=O)c1ccc(C)cc1 | -11 | . | . | . | -20 | .
O=C(N/N=C/c1cccnc1)c1cc(-c2ccccc2Cl)nc2ccccc12 | 1 | -1 | -1 | -11% | -7 | -40*
CCc1cc(C(=O)N2CCCC(CCC(=O)N3CCN(c4ccccn4)CC3)C2)no1 (centres undefined) | -7 | -7 | 1 | ? | -6 | -5
O=C(CNC(=O)c1ccco1)N/N=C/c1cc(Br)ccc1O | 6 | 11 | 5 | -1% | 15 | 12
CC(=O)OCCNc1cc(N2CCN(C)CC2)c2noc3c2c1C(=O)c1ccccc1-3 | -23 | -1 | 0 | ? | -52* | -3
CCN(CC)S(=O)(=O)c1ccc2c(c1)N(CC(=O)N1CCN(c3ccc(OC)cc3)CC1)C(=O)CO2 | 1 | 1 | -2 | 6% | . | -1
Cc1cc(C(=O)OCC(=O)Nc2sc3c(c2C#N)CCC(C)C3)c2ccccc2n1 (centres undefined) | 6 | 1 | -1 | 16% | 13 | -4
CCN(c1ccccc1)S(=O)(=O)c1ccc(C(=O)Nc2cccc(C)n2)cc1 | 0 | -8 | 5 | -2% | 7 | -35*
COc1ccc(NC(=O)Nc2cc(C)cc(C)c2)cn1 | 5 | -2 | 4 | ? | 5 | -2
O=C1CCc2cc(NS(=O)(=O)c3ccc(F)cc3)cc3c2N1CCC3 | 3 | -4 | 3 | ? | 1 | -38*
CCN(CC)S(=O)(=O)c1ccc2c(c1)N(CC(=O)Nc1ccc(F)cc1F)C(=O)C1CCCN21 (centres undefined) | 2 | 1 | 3 | . | . | -32*
CNC(=S)NC1CC2CCCC(C1)N2Cc1ccccc1OC (centres undefined) | -37 | -3 | 3 | -1% | -62* | -1
CCOc1ccc(C(=O)Nc2ccc3oc(-c4ccc(C)cc4C)nc3c2)cc1Br | 3 | 0 | 0 | . | . | -4
COC(=O)CC1C(=O)NCCN1C(=S)Nc1ccc(F)cc1 (centres undefined) | 8 | -5 | 2 | -2% | 6 | -37*
COc1ccc(-c2cc(C(=O)Nc3cc(OC)cc(C(=O)Nc4cccc(C(F)(F)F)c4)c3)[nH]n2)cc1 | -7 | -4 | 10 | -1% | 5 | -31*
